± gives the standard deviation of the averaged measurements.
system: Serratia marcescens K904 PosmB-luxCDABE reporter (pMQ747); assay: PosmB-lux reporter fold induction (RLU/OD600 relative to no-compound control), highest over Biolog concentrations; higher = stronger reporter activation; conditions: Biolog plate: PM15; well positions: G5-8; ΔrcsB mutant CMS5177; 4 h
Procedure: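 Serratia marcescens K904 (wild type) or its isogenic ΔrcsB mutant, carrying the Rcs-dependent PosmB-luxCDABE reporter plasmid pMQ747, was grown in LB at OD600 0.1 in Biolog Phenotype MicroArray plates PM11-20 for 4 h at 30-32°C. Each compound is present at 3-4 proprietary concentrations (not stated); per the Fig. S1 legend the value given is the highest fold over those wells. Three independent trials.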

| Compound | PosmB-lux reporter fold induction |
| --- | --- |
| [N-]=[N+]=[N-] [Sodium azide] | 1.5 ± 0.15 |

same assay, conditions: Biolog plate: PM18; well positions: H9-12; ΔrcsB mutant CMS5177; 4 h

| Compound | PosmB-lux reporter fold induction |
| --- | --- |
| CC1=CC(=O)c2c(O)cccc2C1=O [plumbagin] | 1.11 ± 0.53 |

From the supplement of paper PMC9942566
